Compounds without any hit were thinned out: in the full panel of roughly 83,000, 20% have a hit.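 Step 1: grow cells in 96-well plates. Step 2: add test compound at a single concentration. Step 3: incubate 48 h. Step 4: record percent growth.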 The source made the active and inactive calls. The calls were made as follows: active = growth percent below 10; inactive = the rest.
What was measured:
Assay in all cases: NCI-60 one-dose screen, 48 h (100 = growth as untreated, 0 = no growth, -100 = all killed)
Settings in all cases: 10 µM unless noted
[1] = test system: SK-MEL-2 melanoma
[2] = test system: SN12C renal
[3] = test system: UO-31 renal
[4] = test system: TK-10 renal
[5] = test system: ACHN renal
[6] = test system: CAKI-1 renal
[7] = test system: A498 renal
[8] = test system: CCRF-CEM leukemia
[9] = test system: MOLT-4 leukemia
[10] = test system: SR leukemia
[11] = test system: RPMI-8226 leukemia
[12] = test system: OVCAR-8 ovarian
[13] = test system: OVCAR-5 ovarian
[14] = test system: OVCAR-4 ovarian
[15] = test system: SK-OV-3 ovarian
[16] = test system: IGROV1 ovarian
[17] = test system: OVCAR-3 ovarian
[18] = test system: HS 578T breast
[19] = test system: NCI/ADR-RES ovarian

Measured: growth

CN(C)c1nc(NCCNS(=O)(=O)c2ccc(C(=O)/C=C/c3ccc(F)cc3)cc2)nc(Nc2ccc(F)cc2)n1
active: [1] -90.2% | [2] -99.8% | [3] -49.1% | [4] -41.4% | [5] -81.2% | [6] -51.9% | [7] 9.88% | [8] 4.06% | [9] -17.2% | [10] -34.5% | [11] -15.4% | [12] -96.2% | [13] -97.4% | [14] -82% | [15] -0.953% | [16] -84.6% | [17] -97.4% | [18] -11.3% | [19] -91.6%

COc1cc(-c2ccc(/C=N/NC(=O)c3[nH]c4ccc(Br)cc4c3-c3ccccc3)o2)cc(OC)c1OC
inactive: [1] 107% | [2] 96.3% | [3] 102% | [4] 112% | [5] 76% | [6] 74.5% | [7] 134% | [8] 69.5% | [9] 77.3% | [10] 78% | [11] 63.2% | [12] 67.2% | [13] 99.6% | [14] 92.3% | [15] 92.6% | [16] 95.1% | [17] 95.6% | [19] 59%

CCOC(=O)C1=C(N)N(c2ccccc2)C2=C(C(=O)CC(C)(C)C2)C1c1ccc(Cl)cc1Cl (stereo not drawn)
inactive: [2] 20.6% | [3] 16.8% | [4] 36.6% | [5] 17.1% | [6] 23.1% | [7] 46.8% | [8] 19.3% | [10] 10.1% | [12] 36.7% | [13] 56.9% | [14] 25.3% | [15] 34.5% | [16] 59.4% | [17] 33.3% | [19] 23.6%
active: [1] -12.3% | [9] 7.23% | [11] 7.77%

Nc1n[nH]c2cccc(C#Cc3cccc(NC(=O)c4cccc(Cl)c4)c3)c12
inactive: [1] 12.7% | [2] 28.5% | [3] 21.5% | [4] 49.9% | [5] 18.2% | [6] 18.8% | [7] 50.4% | [8] 15% | [11] 29.9% | [12] 21.4% | [13] 53.2% | [14] 39.9% | [15] 15.7% | [16] 21.6% | [17] 43.3% | [18] 43.2% | [19] 25.6%

CC(=O)NNc1ccc2nnc(-c3ccccc3)n2n1
inactive: [1] 102% | [2] 97.1% | [3] 88.5% | [4] 106% | [5] 104% | [6] 90.9% | [7] 108% | [8] 108% | [11] 115% | [12] 100% | [13] 113% | [14] 109% | [15] 110% | [16] 108% | [17] 95.4% | [18] 100% | [19] 104%

Cc1ccc(NC(=O)CN2CCN(c3ncnc4c3cnn4-c3ccccc3)CC2)cc1
inactive: [1] 87.8% | [2] 74.6% | [3] 63% | [4] 152% | [6] 77.8% | [7] 104% | [8] 78.4% | [9] 68.1% | [10] 52.6% | [11] 75.8% | [12] 71.4% | [13] 98% | [14] 82.9% | [15] 112% | [16] 81.3% | [17] 103% | [18] 77.7% | [19] 79.5%
active: [5] -32.7%

O=C(COc1ccc(NC(=O)Nc2ccc(Cl)c(Cl)c2)cc1)N=Nc1c(O)[nH]c2ccc(Cl)cc12
active: [1] -64.9% | [2] -30.4% | [4] 1.73% | [6] -5.97% | [7] -32.4% | [8] 8.9% | [9] -1.42% | [10] 3.93% | [11] 6.94% | [12] -48.4% | [13] -28% | [14] -16.6% | [15] -22.2% | [16] -48.6% | [17] -81.7% | [18] -13.7%
inactive: [3] 56.8% | [5] 20.9% | [19] 85.2%

Cc1ccc(C(=O)CSc2nc3ccc(C)cc3c(=O)n2-c2ccc(F)cc2)cc1
inactive: [1] 116% | [3] 43.8% | [4] 56.3% | [5] 19.3% | [6] 53% | [7] 19.6% | [8] 88% | [9] 93.2% | [10] 99.7% | [11] 98.5% | [12] 31.3% | [13] 84.8% | [14] 28.6% | [16] 80.5% | [17] 89.5% | [19] 40.6%
active: [18] -8.71%

Cc1ccc(-c2nc(Nc3ccccc3S(N)(=O)=O)c3ccccc3n2)cc1
inactive: [1] 102% | [2] 51.8% | [3] 50.4% | [4] 151% | [5] 74% | [6] 78% | [7] 118% | [8] 76.1% | [9] 78.5% | [10] 46.7% | [11] 59.7% | [12] 55.6% | [13] 85.3% | [14] 74.2% | [15] 91.4% | [16] 82.3% | [17] 97.1% | [18] 76.8% | [19] 55.7%

CC1[C@H]2[C@H](C[C@H]3[C@@H]4CC=C5c6sc(Nc7ccccc7F)nc6CC[C@]5(C)[C@H]4CC[C@@]32C)O[C@]12CC[C@@H](C)CO2 (stereo partly drawn)
inactive: [7] 17.5%
active: [1] -83% | [2] -69.4% | [3] -93.1% | [4] -60.2% | [5] -75.4% | [6] -82.2% | [8] -21.5% | [9] -16.2% | [10] 4.49% | [11] -16.2% | [12] -83.4% | [13] -67.1% | [14] -42.9% | [16] -37.6% | [17] -74.3% | [18] -16.1% | [19] -33.9%

CCN1CCN(Cc2ccc(C(=O)Nc3cccc(C#Cc4cccc5[nH]nc(N)c45)c3)cc2C(F)(F)F)CC1
active: [1] -80.7% | [2] -76.1% | [3] -94.2% | [4] -94.2% | [5] -98.2% | [6] -91.7% | [7] -84.6% | [8] 3.6% | [11] -30.9% | [12] -96.8% | [13] -88.8% | [14] -24.8% | [15] -69.2% | [16] -44.7% | [17] -22.1% | [18] -15.8% | [19] -27%
